High-throughput results as filed in PubChem BioAssay.
Hits are enriched below; roughly 7.5% of the tested compounds scored in any of these assays.
FLuc counter: counter-screen for miR-21 project: firefly luciferase inhibitors or activators; P08659; purified FLuc, Km substrates, luminescence inhibition; Potency, µM (series often up to 57.5 µM), inactives show at the highest dose activity change, negative = inhibition, most hits filed as inhibitors; 6.9% of 360,000 active; AID 588342;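 also: plate controls were vehicle for no effect and reference inhibitor for full effect; nearly all actives have a fitted effect of over 55% in size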
Target sequence (P08659 whole entry, looked up): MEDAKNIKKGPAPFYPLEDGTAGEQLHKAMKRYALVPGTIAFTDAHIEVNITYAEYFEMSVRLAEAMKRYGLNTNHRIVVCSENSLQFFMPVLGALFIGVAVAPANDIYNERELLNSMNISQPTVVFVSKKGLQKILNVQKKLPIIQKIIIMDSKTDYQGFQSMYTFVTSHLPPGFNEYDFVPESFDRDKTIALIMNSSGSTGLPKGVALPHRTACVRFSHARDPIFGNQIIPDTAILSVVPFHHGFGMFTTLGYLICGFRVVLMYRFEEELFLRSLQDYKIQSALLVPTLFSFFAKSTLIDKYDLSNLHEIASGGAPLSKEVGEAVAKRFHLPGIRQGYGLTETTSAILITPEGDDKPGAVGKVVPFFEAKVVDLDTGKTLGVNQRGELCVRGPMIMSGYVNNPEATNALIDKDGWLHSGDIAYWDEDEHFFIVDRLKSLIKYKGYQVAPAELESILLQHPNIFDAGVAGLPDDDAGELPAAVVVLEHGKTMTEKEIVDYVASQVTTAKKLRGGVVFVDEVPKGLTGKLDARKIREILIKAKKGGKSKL
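Purified P. pyralis luciferase, 10 nM final, with Km-level 10 uM D-luciferin and 10 uM ATP in 50 mM Tris acetate pH 7.5, 10 mM Mg acetate, 0.01% Tween-20, 0.05% BSA; 6-point qHTS titration about 60 µM downward; luminescence read.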
ELG1 genotox: inducers of genotoxicity in HEK293T ELG1-luciferase cells; Potency, µM (top dose mostly 46 µM), for the others: at the top dose activity change, positive = activation, actives largely listed as activators; HEK293T ELG1-luciferase reporter, luminescence, 16 h; 1.3% of 330,000 active; also: % of control where 0% means no effect; nearly all actives have a fitted effect of over 60% in size
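Genotoxicity was scored as increased ELG1-luciferase reporter signal, measured by ONE-Glo luminescence (30 min, room temperature). Compound or vehicle exposure of the HEK293T reporter cells lasted 16 hr at 37°C.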
NPC1 prom act: activates the NPC1 promoter; Huh7 NPC1 promoter luciferase reporter, 24 h; Potency, µM (highest dose often 9.22 µM), inactives show top-dose activation, most hits filed as activators; 2.4% of 320,000 active; AID 485313; also: % of control where 0% means no effect; nearly all actives have a fitted effect of over 60% in size
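Stable NPC1-promoter luciferase Huh7 line; cpd (DMSO) 24 h, 37 °C, 5% CO2; Amplite luciferase reagent 10 min RT; luminescence readout. qHTS format.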
Rab9 prom act: activators of Rab9 promoter; 2.8% of 320,000 active; Huh7 Rab9 promoter-luciferase reporter, luminescence, 24 h; Potency, µM (series often up to 9.22 µM), for the others: at the top dose activation, negative = inhibition, most hits filed as activators; also: % of control where 0% means no effect; nearly all actives have a fitted effect of over 60% in size
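Cells were plated at 1500 per well in reduced-serum medium with 10% FBS and left 2 h. Compound in DMSO was then added for 24 h at 37 °C. Reporter signal was read by luminescence after 10 min with luciferase detection reagent.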
SMN2 splice enh: SMN2 splice variant enhancement | 2.8% of 210,000 active | HEK293 SMN2-luciferase splicing reporter, luminescence, 30-36 h | Potency, µM (top dose mostly 46.1 µM), without a hit: top-dose activity change, positive = activation, most hits filed as activators; also: % of control where 0% means no effect; nearly all actives have a fitted effect of over 55% in size
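HEK293 cells carry an SMN2 […]–luciferase reporter in which exon 7 inclusion puts luciferase in frame. Cells were plated 10-12 h before compound addition, then incubated 30-36 h at 37C. ONE-Glo luminescence was read; sodium butyrate at 4.5 mM final served as control.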
Numbers without * were called inactive; [ ] = another dose, or the depositor's remark. Calls follow the shape of the dose curve; as a rule, active = well fitted curve in the direction sought with a large enough effect; inconclusive = small, poorly fitted or top-dose-only effect, or another doubt; inactive = no such curve, though single readings can be large; an effect the other way counts as inactive or inconclusive. Potency is read from the fitted curve at half-maximal effect.

`Cc1ccnc(NC(=O)c2sc3ccccc3c2Cl)c1` gave FLuc counter 0.12µM*, ELG1 genotox 0.92µM*, NPC1 prom act 0.1µM*, Rab9 prom act 0.32µM* and SMN2 splice enh 3.2µM*.
Screening CC1CCN(C(=O)c2cc3c(ccc4ccccc43)o2)CC1 returned FLuc counter 0.76µM*, ELG1 genotox 1µM*, NPC1 prom act 0.45µM* and Rab9 prom act 0.28µM*.
COC(=O)c1ccc(NC(=S)Nc2ccc(O)cc2)cc1 was read as FLuc counter -5%, ELG1 genotox 1%, NPC1 prom act -1%, Rab9 prom act -4% and SMN2 splice enh -9%.
`CCOC(=O)C1CCCN(C(=O)c2cc(-c3ccc(F)cc3)nc3ccccc23)C1` (stereo unspecified) gave FLuc counter 15µM*, ELG1 genotox -9%, NPC1 prom act -2%, Rab9 prom act -5% and SMN2 splice enh 24%.
COC(=O)c1sccc1NC(=O)c1ccc(C(C)C)cc1 was read as FLuc counter 11µM*, ELG1 genotox 15%, NPC1 prom act 28% and Rab9 prom act 3.5µM*.
`COC(=O)[C@@]1(Cc2ccccc2)[C@H]2c3cc(C(=O)N(C)C)n(Cc4ccc(S(C)(=O)=O)cc4)c3C[C@H]2CN1C(=O)c1ccccc1` gave SMN2 splice enh -11%.
For CCOC(=O)c1sc(NC(=O)c2cccnc2)c(C#N)c1C the results were FLuc counter 12µM*, ELG1 genotox 1%, NPC1 prom act 15%, Rab9 prom act 13% and SMN2 splice enh -18%.
Cc1ccc(NC(=O)Cc2cccs2)cc1Cl was read as FLuc counter 19µM*, ELG1 genotox 10%, NPC1 prom act 25% and Rab9 prom act inconclusive.
`CCOC(=O)CSc1nc2cc(OCC)ccc2cc1C#N` gave FLuc counter 4.3µM*, ELG1 genotox 8.2µM*, NPC1 prom act inconclusive, Rab9 prom act 2.8µM* and SMN2 splice enh 22µM*.
`Cc1csc(NC(=O)CCc2c(C)nc3cc(-c4ccc(Cl)cc4)nn3c2C)n1` gave FLuc counter 11µM*, ELG1 genotox -15%, NPC1 prom act 1%, Rab9 prom act -2% and SMN2 splice enh -83%.
`O=C(Nc1nc(-c2ccccc2)cs1)C1CCCO1` (stereo unspecified) gave FLuc counter 24µM*, ELG1 genotox inconclusive, NPC1 prom act inconclusive, Rab9 prom act 26% and SMN2 splice enh inconclusive.
Screening Cc1ccc2sc(NC(=O)CSc3nc(C)cc(C)c3C#N)nc2c1 returned FLuc counter 3.8µM*, ELG1 genotox inconclusive, NPC1 prom act inconclusive, Rab9 prom act 28% and SMN2 splice enh 2.5µM*.
O=C(COc1ccccc1[N+](=O)[O-])Nc1ccc(-c2nc3ccccc3s2)cc1 was read as FLuc counter -3%.
For CC1(C)Cc2ccccc2C(N/N=C/c2ccc([N+](=O)[O-])cc2)=N1 the results were FLuc counter -6%, ELG1 genotox 5%, NPC1 prom act -3%, Rab9 prom act -2% and SMN2 splice enh -21%.
Screening CCCCn1c(SCC(=O)Nc2cc(C(F)(F)F)ccc2Cl)nnc1C(CC)N(C)C (stereo unspecified) returned FLuc counter 2%, ELG1 genotox -6%, NPC1 prom act -1%, Rab9 prom act -3% and SMN2 splice enh -15%.
Cc1ccc(C)c(NC(=O)c2cnc3n(c2=O)CCS3)c1 was read as FLuc counter -18%, ELG1 genotox 15%, NPC1 prom act inconclusive, Rab9 prom act 4.5µM* and SMN2 splice enh inconclusive.
C/C(=N\[N+](C)(C)C)c1ccc(C)c(C)c1 was read as SMN2 splice enh -16%[9.22 µM].
`COc1ccc2c(c1)Sc1ccccc1N2` gave FLuc counter inconclusive, ELG1 genotox 2%, NPC1 prom act 3%, Rab9 prom act 1% and SMN2 splice enh -67%.
Screening Cc1c(NS(=O)(=O)c2ccc3c(c2)OCCO3)cccc1-c1nc2cccnc2s1 returned FLuc counter -7%, ELG1 genotox inconclusive, NPC1 prom act -2%, Rab9 prom act -5% and SMN2 splice enh -76%.
Screening S=C(Nc1ccc2c(c1)OCO2)N1CCN(Cc2ccco2)CC1 returned FLuc counter 1.3µM*, ELG1 genotox 15%, NPC1 prom act inconclusive and Rab9 prom act inconclusive.
Screening Cc1ccsc1/C=C1/C(=O)NN(c2ccccc2)C1=O returned FLuc counter 9.5µM*, ELG1 genotox -7%, NPC1 prom act inconclusive, Rab9 prom act -4% and SMN2 splice enh -4%.
For Cc1cccc(-n2cnc3cc(C(=O)N4CCCCC4)ccc32)c1 the results were FLuc counter 24µM*, ELG1 genotox 20%, NPC1 prom act inconclusive, Rab9 prom act inconclusive and SMN2 splice enh inconclusive.
Screening CCSc1nnc(-c2ccccc2SC)o1 returned FLuc counter inconclusive, ELG1 genotox -6%, NPC1 prom act -1%, Rab9 prom act 2% and SMN2 splice enh 6%.
O=C1c2ccccc2S(=O)(=O)N1CC1CC(c2ccc(Cl)cc2)=NO1 (stereo unspecified) was read as FLuc counter 2.4µM*, ELG1 genotox 16µM*, NPC1 prom act 3.5µM*, Rab9 prom act 2.2µM* and SMN2 splice enh 16µM*.
Screening O=C(Nc1cccnc1)c1cc(-c2ccc(Cl)cc2Cl)on1 returned FLuc counter 0.38µM*, ELG1 genotox inconclusive, NPC1 prom act 4µM* and Rab9 prom act inconclusive.
Screening O=[N+]([O-])c1cc(/C=N\Nc2nccs2)ccc1O returned FLuc counter 17µM*, ELG1 genotox -5%, NPC1 prom act 5%, Rab9 prom act 1% and SMN2 splice enh inconclusive.
`O=C(Nc1cccc(Cl)c1)C1CCN(S(=O)(=O)Cc2ccccc2)CC1` gave FLuc counter -3%.
Screening O=C(COc1ccccc1)OCC(=O)c1ccc(O)cc1O returned FLuc counter inconclusive, ELG1 genotox 0%, NPC1 prom act -9% and Rab9 prom act 3%.
`CC(C)(C)C1CCc2c(sc(NC(=O)c3ccc(Cl)cc3)c2C(=O)NCc2ccco2)C1` (stereo unspecified) gave FLuc counter 1% and SMN2 splice enh -6%.
For COc1ccc(Cc2cnc(N)s2)cc1 the results were FLuc counter -7%, ELG1 genotox 4%, NPC1 prom act 1% and Rab9 prom act -4%.
Screening CCC1CCCCN1CCCNC(=O)c1ccc2c(c1)N(Cc1ccc(Cl)cc1)C(=O)c1ccccc1S2(=O)=O (stereo unspecified) returned FLuc counter 4% and SMN2 splice enh 5%.
c1ccc(CCCCNCC2COc3ccccc3O2)cc1 (stereo unspecified) was read as FLuc counter -5%, ELG1 genotox -1%, NPC1 prom act -2%, Rab9 prom act -9% and SMN2 splice enh 15%.
